From PubChem BioAssay AID1159580 (chemical genetic matrix, 2015)
Several values for one entry are separate records, joined by “and”; a condition that tells them apart may be missing. Equal entries are not always repeated. Among all 5,500 compounds or so, about 2,000 (36%) were called active. Another 18% or so got no clear call; they are omitted. Rule as the data show it: active = normalized growth mostly below about 0.91 (no sharp cut-off); inconclusive = no clear call, values can overlap the other calls; inactive = mostly above about 0.92. The list shows a part of the results.

Test: chemical genetic growth profiling, strain panel (AID 1159580);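 also: tested at 20 µM; growth read once vehicle control cultures reached saturation at 30 °C; 1 = growth at the plate median or of vehicle wells; lower values mean less growth of the strain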
Settings: S. cerevisiae deletion strains, growth OD

Measured: normalized growth

COc1cc(OC)c2c(c1Cl)OC1(C2=O)C(O)=CC(=O)CC1C (stereo unspecified)
inactive: locus YAL021C, strain ccr4, stronger effect = lower value 1.02 | locus YAL026C, strain drs2, stronger effect = lower value 1.01 | locus YAL030W, strain snc1, stronger effect = lower value 1.01 | locus YBL061C, strain skt5, stronger effect = lower value 1.01 | locus YBR009C, strain hhf1, stronger effect = lower value 1.01 | locus YBR021W, strain FUR4, stronger effect = lower value 1.04 | locus YBR023C, strain chs3, stronger effect = lower value 1.01 | locus YBR171W, strain sec66, stronger effect = lower value 1.03 | locus YBR229C, strain ROT2, stronger effect = lower value 1.02 | locus YBR231C, strain swc5, stronger effect = lower value 1.01 | locus YBR279W, strain paf1, stronger effect = lower value 1.01 | locus YCL011C, strain gbp2, stronger effect = lower value 1.02 | locus YCL016C, strain dcc1, stronger effect = lower value 1.01 | locus YCL029C, strain bik1, stronger effect = lower value 1.01 | locus YCL061C, strain MRC1, stronger effect = lower value 1.01 | locus YCL069W, strain vba3, stronger effect = lower value 1.01 | locus YCR088W, strain abp1, stronger effect = lower value 1.01 | locus YDL005C, strain med2, stronger effect = lower value 1.01 | locus YDL035C, strain GPR1, stronger effect = lower value 1.04 | locus YDL040C, strain nat1, stronger effect = lower value 1.01 | locus YDL074C, strain BRE1, stronger effect = lower value 1.07 | locus YDL101C, strain DUN1, stronger effect = lower value 1.03 | locus YDL134C, strain PPH21, stronger effect = lower value 1.01 | locus YDL185W, strain tfp1, stronger effect = lower value 0.981 | locus YDL192W, strain arf1, stronger effect = lower value 1.02 | locus YDR001C, strain nth1, stronger effect = lower value 1.01 | locus YDR069C, strain doa4, stronger effect = lower value 1.01 | locus YDR101C, strain arx1, stronger effect = lower value 1.02 | locus YDR137W, strain rgp1, stronger effect = lower value 1.02 | locus YDR159W, strain sac3, stronger effect = lower value 1.02 | locus YDR162C, strain NBP2, stronger effect = lower value 1.05 | locus YDR195W, strain ref2 1.03 | locus YDR297W, strain sur2, stronger effect = lower value 1.01 | locus YDR318W, strain mcm21, stronger effect = lower value 1 | locus YDR334W, strain swr1, stronger effect = lower value 1.01 | locus YDR335W, strain msn5, stronger effect = lower value 1.02 | locus YDR388W, stronger effect = lower value 1.01 | locus YDR392W, strain spt3, stronger effect = lower value 1.01 | locus YDR502C, strain sam2, stronger effect = lower value 0.986 | locus YEL003W, strain gim4, stronger effect = lower value 1.01 | locus YEL037C, strain rad23, stronger effect = lower value 1 | locus YEL061C, strain CIN8 (second series), stronger effect = lower value 1.01 | locus YER015W, strain faa2, stronger effect = lower value 1.01 | locus YER016W, strain bim1, stronger effect = lower value 1.02 | locus YER110C, stronger effect = lower value 0.977 | locus YER111C, strain swi4, stronger effect = lower value 1.01 | locus YER155C, strain BEM2 (second series), stronger effect = lower value 1.03 | locus YER155C, strain BEM2, stronger effect = lower value 1.02 | locus YER167W, strain BCK2, stronger effect = lower value 1.02 | locus YFR010W, strain ubp6, stronger effect = lower value 1.01 | locus YGL078C, strain dbp3, stronger effect = lower value 0.978 | locus YGL086W, strain mad1, stronger effect = lower value 1.01 | locus YGL167C, strain pmr1, stronger effect = lower value 1.02 | locus YGL173C, strain kem1, stronger effect = lower value 1.01 | locus YGL227W, strain vid30, stronger effect = lower value 1.01 | locus YGL240W, strain doc1, stronger effect = lower value 1 | locus YGL248W, strain PDE1, stronger effect = lower value 1.02 | locus YGL253W, strain hxk2, stronger effect = lower value 1.01 | locus YGR135W, strain pre9, stronger effect = lower value 0.983 | locus YGR252W, strain gcn5, stronger effect = lower value 0.915 | locus YHR013C, strain ard1, stronger effect = lower value 1.03 | locus YHR027C, strain rpn1, stronger effect = lower value 1.01 | locus YHR030C, strain SLT2, stronger effect = lower value 1.02 and 0.99 | locus YHR079C, strain IRE1 (second series), stronger effect = lower value 0.979 | locus YHR079C, strain IRE1, stronger effect = lower value 0.997 | locus YHR094C, strain hxt1, stronger effect = lower value 0.983 | locus YHR129C, strain ARP1, stronger effect = lower value 1.02 | locus YHR142W, strain chs7, stronger effect = lower value 1.02 | locus YHR200W, strain rpn10, stronger effect = lower value 0.999 | locus YIL066C, strain RNR3, stronger effect = lower value 1.07 | locus YIL073C, strain SPO22, stronger effect = lower value 1 | locus YIL125W, strain kgd1, stronger effect = lower value 0.99 | locus YIR030C, strain dcg1, stronger effect = lower value 1.01 | locus YJL092W, strain hpr5, stronger effect = lower value 1.01 | locus YJL095W, strain BCK1 (second series), stronger effect = lower value 1 | locus YJL095W, strain BCK1, stronger effect = lower value 1.04 and 0.978 | locus YJL115W, strain asf1, stronger effect = lower value 1 | locus YJL129C, strain trk1, stronger effect = lower value 1.02 | locus YJL134W, strain LCB3, stronger effect = lower value 1.02 | locus YJL154C, strain vps35, stronger effect = lower value 1.02 | locus YJL164C, strain tpk1, stronger effect = lower value 1.01 | locus YJL166W, strain qcr8, stronger effect = lower value 1.01 | locus YJL168C, strain set2, stronger effect = lower value 0.977 | locus YJL187C, strain SWE1 (second series), stronger effect = lower value 1.03 | locus YJL187C, strain SWE1, stronger effect = lower value 1.01 | locus YJR066W, strain TOR1, stronger effect = lower value 0.9
